# Data from PubChem BioAssay (EPA / NIEHS).
# “And” between values parts separate entries of the source, which are not always exact repeats. Identical values can stand only once. Results filed as inconclusive are left out. Some compounds were tested as several samples or in several runs, with calls that do not always agree. The source made the active and inactive calls. Rule for the calls, unless noted: active = hit-call score of the fitted dose curve at least 0.9, where 1 is the maximum; inactive = score below 0.9.
# Columns and labels:
# [1] = biological target: Estrogen-related receptor gamma (Homo sapiens) (UniProt P62508); assay: ATG_ERRg_TRANS: Attagene TRANS-FACTORIAL HepG2 Assay for human Estrogen-Related Receptor gamma (ERRg) (AID 2282977; active = hit-call score of the fitted dose curve at least 0.9, where 1 is the maximum;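 note: hits increase reporter signal over DMSO so potencies reflect activators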); details: HepG2 Attagene TRANS reporter, ERRg transactivation
# Method in brief: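 Transient HepG2 transfectants, 24 h compound exposure, GAL4-UAS reporter mRNA by RT-PCR/6-FAM labelling/capillary electrophoresis; positive direction vs DMSO.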
# [2] = biological target: Glucocorticoid receptor (Homo sapiens) (UniProt P04150); assay: ATG_GR_TRANS: Attagene TRANS-FACTORIAL HepG2 Assay for human Glucocorticoid Receptor (GR) (AID 2282978; active = hit-call score of the fitted dose curve at least 0.9, where 1 is the maximum;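 note: activators score as hits since higher reporter transcript over DMSO is fitted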); details: HepG2 Attagene TRANS GR reporter, mRNA transcription
# Method in brief: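 Transient MRTU transfection of HepG2 (GAL4-UAS reporters, exogenous NR-GAL4 chimeras), 24 h dosing. Readout: reporter transcript via RT-PCR + capillary electrophoresis fluorescence. Positive direction vs DMSO baseline.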
# [3] = biological target: Oxysterols receptor LXR-alpha (Homo sapiens) (UniProt Q13133); assay: ATG_LXRa_TRANS: Attagene TRANS-FACTORIAL HepG2 Assay for human Liver X Receptor alpha (LXRa) (AID 2282980; active = hit-call score of the fitted dose curve at least 0.9, where 1 is the maximum); details: HepG2 Attagene TRANS reporter, LXRa transactivation
# Method in brief: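 In this multiplexed TRANS system, compounds act on HepG2 cells carrying GAL4-UAS reporter units and a receptor-GAL4 fusion for 24 h. Induced reporter RNA is amplified, fluorescently labelled and sized by capillary electrophoresis, with DMSO as baseline.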
# [4] = biological target: Oxysterols receptor LXR-beta (Homo sapiens) (UniProt P55055); assay: ATG_LXRb_TRANS: Attagene TRANS-FACTORIAL HepG2 Assay for human Liver X Receptor beta (LXRb) (AID 2282981; active = hit-call score of the fitted dose curve at least 0.9, where 1 is the maximum); details: HepG2 Attagene TRANS GAL4-LXRb reporter, mRNA
# Method in brief: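 Gain-of-signal mRNA reporter endpoint, DMSO as negative control. Transiently transfected HepG2 cells carrying the NR-Gal4 chimera and GAL4-UAS reporter units were treated 24 h; transcripts quantified by RT-PCR and capillary electrophoresis fluorescence.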
# [5] = biological target: Hepatocyte nuclear factor 4-alpha (Homo sapiens) (UniProt P41235); assay: ATG_HNF4a_TRANS: Attagene TRANS-FACTORIAL HepG2 Assay for human Hepatocyte Nuclear Factor 4 alpha (HNF4a) (AID 2282982; active = hit-call score of the fitted dose curve at least 0.9, where 1 is the maximum); details: HepG2 HNF4a transactivation reporter, mRNA readout
# Method in brief: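 Gain-of-signal mRNA induction, relative to DMSO vehicle, was read after 24 h compound treatment of HepG2 cells bearing transfected GAL4-UAS reporters. Detection used RT-PCR, 6-FAM primer extension and capillary electrophoresis.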
# [6] = ATG_M_06_TRANS: Attagene TRANS-FACTORIAL HepG2 Assay for M06 Transcription Factor (Internal Marker) (AID 2282983; active = hit-call score of the fitted dose curve at least 0.9, where 1 is the maximum); details: HepG2 Attagene TRANS M06 internal marker reporter
# Method in brief: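 Internal-marker background readout from a multiplexed TRANS reporter system in HepG2; 24 h dosing; mRNA induction quantified by RT-PCR plus capillary electrophoresis fluorescence; DMSO as negative control and baseline.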
# [7] = ATG_M_32_TRANS: Attagene TRANS-FACTORIAL HepG2 Assay for M32 Transcription Factor (Internal Marker) (AID 2282984; active = hit-call score of the fitted dose curve at least 0.9, where 1 is the maximum;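 note: transcript level of a background control reporter unit measured by RT-PCR and capillary electrophoresis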); details: HepG2 Attagene TRANS M32 internal marker reporter
# Method in brief: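 Capillary electrophoresis of 6-FAM-labelled reporter fragments gives the signal; data fitted for gain over DMSO negative control. Source: HepG2 cells bearing transient multiple reporter transcription units, 24 h exposure.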
# [8] = biological target: Nuclear receptor subfamily 4 group A member 2 (Homo sapiens) (UniProt P43354); assay: ATG_NURR1_TRANS: Attagene TRANS-FACTORIAL HepG2 Assay for human Nuclear Receptor Related Protein 1 (NURR1) (AID 2282985; active = hit-call score of the fitted dose curve at least 0.9, where 1 is the maximum); details: HepG2 Attagene TRANS reporter, mRNA readout
# Method in brief: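 HepG2 / transient MRTU transfection / 24 h compound exposure / RT-PCR + CE fluorescence of reporter mRNA / gain-of-signal vs DMSO.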
# [9] = biological target: Transcriptional activator Myb (Homo sapiens) (UniProt P10242); assay: ATG_Myb_CIS: Attagene CIS-FACTORIAL HepG2 Assay for human Myeloblastosis (Myb) Proto-Oncogene Transcription Factor (AID 2282986); details: HepG2 Attagene CIS-FACTORIAL Myb reporter transcription; actives raise or lower the signal
# Method in brief: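 HepG2, transient MRTU transfection (cis-element promoters, endogenous TF activity), 24 h compound exposure. Readout: reporter mRNA via RT-PCR, 6-FAM labeling, HpaI digest, capillary electrophoresis. Gain/loss fit vs DMSO.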
# [10] = biological target: Nuclear respiratory factor 1 (Homo sapiens) (UniProt Q16656); assay: ATG_NRF1_CIS: Attagene CIS-FACTORIAL HepG2 Assay for human Nuclear Respiratory Factor 1 (NRF1) Orphan Gene (AID 2282987); details: HepG2 NRF1 cis-element reporter, Attagene multiplex; actives raise or lower the signal
# Method in brief: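 Endogenous NRF1-driven reporter transcription measured in transiently transfected human HepG2 liver cells. Readout: reporter mRNA by RT-PCR and capillary electrophoresis with fluorescence detection, 24 h post-dosing. Gain or loss of signal fitted relative to DMSO baseline.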
# [11] = ATG_NFI_CIS: Attagene CIS-FACTORIAL HepG2 Assay for human Nuclear Factor I (NFI) (AID 2282989); details: HepG2 cis-regulatory reporter, NFI response element transcription; actives raise or lower the signal
# Method in brief: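 Transfected HepG2 liver cells, exposed 24 h, supplied total RNA for oligo(dT) reverse transcription and reporter-specific PCR. Labelled, HpaI-cut fragments were sized by capillary electrophoresis; DMSO set the baseline for bidirectional fitting.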
# [12] = biological target: Myc proto-oncogene protein (Homo sapiens) (UniProt P01106); assay: ATG_Myc_CIS: Attagene CIS-FACTORIAL HepG2 Assay for human Myelocytomatosis (Myc) Proto-Oncogene Transcription Factor (AID 2282990); details: HepG2, Attagene cis-reporter transcription factor activity; actives raise or lower the signal
# Method in brief: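 Transiently transfected HepG2 cells bearing cis-promoter reporter units for endogenous transcription factors; 24 h exposure. Reporter mRNA measured by RT-PCR, 6-FAM primer extension, HpaI cut and capillary electrophoresis; bidirectional fit relative to DMSO.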
# [13] = ATG_NF_kB_CIS: Attagene CIS-FACTORIAL HepG2 Assay for human Nuclear Factor Kappa B (NF-kB) (AID 2282991); details: HepG2 Attagene cis-factorial NF-kB reporter mRNA; actives raise or lower the signal
# Method in brief: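 Read-out: reporter transcript levels quantified by RT-PCR plus capillary electrophoresis of 6-FAM-labelled, HpaI-cut fragments. Transfected HepG2 cells, 24 h compound exposure, endogenous NF-kB-driven cis element; gain or loss scored versus DMSO.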
# [14] = ATG_NRF2_ARE_CIS: Attagene CIS-FACTORIAL HepG2 Assay for human Nuclear Factor Erythroid 2 Related Factor 2 (NFR2) response to Antioxidant Response Elements (ARE) (AID 2282992); details: HepG2 Attagene ARE/NRF2 reporter, transcription factor activity; actives raise or lower the signal
# Method in brief: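 HepG2 cells transiently transfected with multiplexed cis-element reporter constructs, 24 h after chemical dosing; reporter mRNA quantified by RT-PCR, fluorescent primer extension, HpaI digestion and capillary electrophoresis. Bidirectional fit relative to DMSO.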
# [15] = ATG_Oct_MLP_CIS: Attagene CIS-FACTORIAL HepG2 Assay for human Octamer-Binding Transcription Factor (Oct) (AID 2282993); details: HepG2 Attagene cis-factorial Oct reporter, mRNA; actives raise or lower the signal
# Method in brief: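 Using HepG2 cells bearing transfected cis-reporter constructs, mRNA induction was read after 24 h by fluorescent RT-PCR and capillary electrophoresis, with DMSO defining baseline for gain- or loss-of-signal fits.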
# [16] = biological target: Cellular tumor antigen p53 (Homo sapiens) (UniProt P04637); assay: ATG_p53_CIS: Attagene CIS-FACTORIAL HepG2 Assay for human p53 Transcription Factor (AID 2282994); details: HepG2 p53 cis-element reporter, Attagene mRNA; actives raise or lower the signal
# Method in brief: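 HepG2 cells transiently transfected with cis-regulated multiple reporter transcription units, dosed 24 h. Reporter mRNA measured by RT-PCR, 6-FAM primer extension, HpaI digestion and capillary electrophoresis; bidirectional fit relative to DMSO.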
# [17] = BSK_3C_TissueFactor: BioMAP Diversity Plus: 3C Assay for Tissue Factor Biomarker Activity (AID 2282997); details: BioMAP 3C HUVEC, tissue factor biomarker readout; actives raise or lower the signal
# Method in brief: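 Endothelial monolayers (human umbilical vein, primary) are dosed, incubated 24 h, and assayed for Tissue Factor by ELISA; DMSO serves as negative control for bidirectional fitting.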
# [18] = BSK_3C_uPAR: BioMAP Diversity Plus: 3C Assay for Urokinase-type plasminogen activator receptor (uPAR) Biomarker Activity (AID 2282998); details: BioMAP 3C HUVEC, uPAR biomarker ELISA; actives raise or lower the signal
# Method in brief: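 In this endothelial cell-based assay, human umbilical vein primary cells were treated with chemicals and harvested at 24 h. uPAR was quantified using ELISA, with gains or losses fitted relative to DMSO controls.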
# [19] = BSK_3C_VCAM1: BioMAP Diversity Plus: 3C Assay for Vascular cell adhesion molecule 1 (VCAM1) Biomarker Activity (AID 2282999); details: BioMAP 3C HUVEC, VCAM1 ELISA, cytokine-stimulated; actives raise or lower the signal
# Method in brief: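 Human umbilical vein endothelial cells (3C system), biomarker read by ELISA 24 h after dosing; bidirectional fit against DMSO baseline. Cytotoxicity tracked by SRB total-protein staining in parallel cultures at biomarker time.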
# [20] = biological target: Bile acid receptor (Homo sapiens) (UniProt Q96RI1); assay: ATG_FXR_TRANS: Attagene TRANS-FACTORIAL HepG2 Assay for Farnesoid X Receptor (FXR) (AID 2282979; active = hit-call score of the fitted dose curve at least 0.9, where 1 is the maximum;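 note: hits raise reporter mRNA above DMSO so AC50 marks FXR activation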); details: HepG2 Attagene TRANS FXR-GAL4 reporter transcription
# Method in brief: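 After 24 h chemical treatment of transfected HepG2 cells, GAL4-UAS reporter transcripts driven by an exogenous FXR-GAL4 fusion were measured by RT-PCR and capillary electrophoresis. Increases over DMSO were fitted.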
# Chain of Nuclear receptor subfamily 4 group A member 2 (Homo sapiens) (P43354 whole entry, looked up): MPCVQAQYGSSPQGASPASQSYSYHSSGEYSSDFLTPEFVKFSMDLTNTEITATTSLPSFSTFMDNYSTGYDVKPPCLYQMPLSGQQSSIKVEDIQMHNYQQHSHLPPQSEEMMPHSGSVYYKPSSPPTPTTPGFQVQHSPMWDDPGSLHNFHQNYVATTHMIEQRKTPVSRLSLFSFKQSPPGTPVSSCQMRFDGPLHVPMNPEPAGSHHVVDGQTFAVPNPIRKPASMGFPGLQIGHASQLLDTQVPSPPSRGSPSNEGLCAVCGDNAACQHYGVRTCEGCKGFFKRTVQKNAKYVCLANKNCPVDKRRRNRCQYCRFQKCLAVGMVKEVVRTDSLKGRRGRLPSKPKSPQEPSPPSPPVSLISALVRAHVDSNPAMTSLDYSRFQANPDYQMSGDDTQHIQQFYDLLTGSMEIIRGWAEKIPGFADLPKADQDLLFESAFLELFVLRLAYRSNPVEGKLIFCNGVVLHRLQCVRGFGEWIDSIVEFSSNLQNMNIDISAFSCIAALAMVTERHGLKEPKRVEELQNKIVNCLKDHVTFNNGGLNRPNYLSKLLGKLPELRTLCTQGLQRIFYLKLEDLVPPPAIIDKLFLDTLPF
# Chain of Glucocorticoid receptor (Homo sapiens) (P04150 whole entry, looked up, the tested form may be a part): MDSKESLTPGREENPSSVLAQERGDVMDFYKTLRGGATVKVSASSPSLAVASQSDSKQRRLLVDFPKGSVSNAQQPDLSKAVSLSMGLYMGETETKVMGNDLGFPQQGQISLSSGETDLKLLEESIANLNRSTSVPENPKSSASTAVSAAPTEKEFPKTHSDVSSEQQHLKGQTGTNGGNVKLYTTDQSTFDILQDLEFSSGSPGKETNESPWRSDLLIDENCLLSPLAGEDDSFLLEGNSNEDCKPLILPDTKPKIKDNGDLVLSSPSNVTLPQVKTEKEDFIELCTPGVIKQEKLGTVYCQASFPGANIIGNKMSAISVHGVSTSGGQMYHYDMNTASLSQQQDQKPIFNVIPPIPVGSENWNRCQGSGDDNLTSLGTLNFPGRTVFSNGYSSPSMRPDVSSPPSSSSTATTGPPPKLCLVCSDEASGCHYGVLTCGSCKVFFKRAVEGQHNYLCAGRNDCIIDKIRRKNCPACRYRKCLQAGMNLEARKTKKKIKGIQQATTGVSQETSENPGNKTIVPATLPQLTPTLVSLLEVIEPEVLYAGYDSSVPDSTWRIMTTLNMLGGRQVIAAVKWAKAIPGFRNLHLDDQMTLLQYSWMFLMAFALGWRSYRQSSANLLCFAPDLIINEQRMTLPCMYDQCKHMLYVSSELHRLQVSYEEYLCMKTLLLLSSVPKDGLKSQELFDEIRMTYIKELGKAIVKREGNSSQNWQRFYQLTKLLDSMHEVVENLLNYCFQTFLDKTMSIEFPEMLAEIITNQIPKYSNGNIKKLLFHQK
# Chain of Oxysterols receptor LXR-alpha (Homo sapiens) (Q13133 whole entry, looked up, the tested form may be a part): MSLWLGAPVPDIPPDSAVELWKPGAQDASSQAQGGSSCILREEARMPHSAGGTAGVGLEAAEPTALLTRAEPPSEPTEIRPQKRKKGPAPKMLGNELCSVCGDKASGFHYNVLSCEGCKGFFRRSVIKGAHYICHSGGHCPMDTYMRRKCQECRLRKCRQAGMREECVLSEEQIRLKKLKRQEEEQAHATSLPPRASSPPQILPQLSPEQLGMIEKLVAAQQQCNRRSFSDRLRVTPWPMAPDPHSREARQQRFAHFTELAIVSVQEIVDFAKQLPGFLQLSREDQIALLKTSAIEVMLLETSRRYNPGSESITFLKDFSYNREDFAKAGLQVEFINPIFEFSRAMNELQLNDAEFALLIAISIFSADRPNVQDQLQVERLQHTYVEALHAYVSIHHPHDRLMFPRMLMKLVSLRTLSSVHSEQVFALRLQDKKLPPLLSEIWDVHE
# Chain of Cellular tumor antigen p53 (Homo sapiens) (P04637 whole entry, looked up): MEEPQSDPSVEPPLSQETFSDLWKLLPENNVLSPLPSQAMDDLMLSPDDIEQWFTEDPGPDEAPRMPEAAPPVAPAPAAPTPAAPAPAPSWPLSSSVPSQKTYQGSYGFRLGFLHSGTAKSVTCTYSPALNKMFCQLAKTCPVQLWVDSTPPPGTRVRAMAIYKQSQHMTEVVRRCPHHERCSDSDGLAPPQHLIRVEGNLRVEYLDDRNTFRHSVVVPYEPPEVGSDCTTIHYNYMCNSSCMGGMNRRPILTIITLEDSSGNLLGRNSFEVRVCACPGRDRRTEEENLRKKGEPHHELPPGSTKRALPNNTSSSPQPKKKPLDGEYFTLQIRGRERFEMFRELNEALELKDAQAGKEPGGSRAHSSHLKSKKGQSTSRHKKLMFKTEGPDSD
# Chain of Hepatocyte nuclear factor 4-alpha (Homo sapiens) (P41235 whole entry, looked up, the tested form may be a part): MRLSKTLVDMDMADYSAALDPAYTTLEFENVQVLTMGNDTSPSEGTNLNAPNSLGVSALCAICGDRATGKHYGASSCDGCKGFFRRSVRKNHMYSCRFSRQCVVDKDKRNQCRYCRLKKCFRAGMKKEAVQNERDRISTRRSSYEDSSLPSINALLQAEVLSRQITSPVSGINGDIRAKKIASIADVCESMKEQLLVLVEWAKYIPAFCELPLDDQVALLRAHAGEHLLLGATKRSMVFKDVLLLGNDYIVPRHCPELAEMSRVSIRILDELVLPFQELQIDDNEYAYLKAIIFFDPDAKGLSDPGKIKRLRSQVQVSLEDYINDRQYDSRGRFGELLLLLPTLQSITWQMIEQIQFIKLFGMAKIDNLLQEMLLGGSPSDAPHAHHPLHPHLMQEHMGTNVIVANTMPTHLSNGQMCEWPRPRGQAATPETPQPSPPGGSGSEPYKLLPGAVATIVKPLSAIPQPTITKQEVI
# Chain of Estrogen-related receptor gamma (Homo sapiens) (P62508 whole entry, looked up, the tested form may be a part): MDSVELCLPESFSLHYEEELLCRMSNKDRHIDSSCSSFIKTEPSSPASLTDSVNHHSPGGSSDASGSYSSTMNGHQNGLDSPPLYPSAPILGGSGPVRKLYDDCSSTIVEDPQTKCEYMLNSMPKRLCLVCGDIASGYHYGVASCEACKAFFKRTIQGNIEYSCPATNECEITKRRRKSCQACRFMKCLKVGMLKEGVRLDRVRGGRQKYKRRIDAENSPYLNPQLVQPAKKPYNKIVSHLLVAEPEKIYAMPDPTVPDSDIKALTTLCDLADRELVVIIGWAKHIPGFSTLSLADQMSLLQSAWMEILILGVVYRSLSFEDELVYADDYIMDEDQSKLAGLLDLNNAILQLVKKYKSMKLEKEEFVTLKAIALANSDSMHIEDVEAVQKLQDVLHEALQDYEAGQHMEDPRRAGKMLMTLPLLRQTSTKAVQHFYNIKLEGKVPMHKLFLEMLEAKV
# Chain of Nuclear respiratory factor 1 (Homo sapiens) (Q16656 whole entry, looked up): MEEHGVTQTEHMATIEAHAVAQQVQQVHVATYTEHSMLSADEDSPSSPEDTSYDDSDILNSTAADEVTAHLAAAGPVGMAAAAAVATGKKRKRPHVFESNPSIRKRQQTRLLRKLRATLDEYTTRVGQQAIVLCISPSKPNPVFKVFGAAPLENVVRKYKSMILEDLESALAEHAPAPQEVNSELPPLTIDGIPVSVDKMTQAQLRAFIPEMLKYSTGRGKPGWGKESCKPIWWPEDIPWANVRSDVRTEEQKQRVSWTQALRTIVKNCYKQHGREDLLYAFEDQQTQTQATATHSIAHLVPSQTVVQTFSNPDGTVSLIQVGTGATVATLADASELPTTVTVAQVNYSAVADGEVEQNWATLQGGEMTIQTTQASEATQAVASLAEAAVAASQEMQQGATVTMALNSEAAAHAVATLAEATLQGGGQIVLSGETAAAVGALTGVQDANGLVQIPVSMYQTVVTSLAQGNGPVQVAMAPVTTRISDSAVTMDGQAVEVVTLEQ
# Chain of Bile acid receptor (Homo sapiens) (Q96RI1 whole entry, looked up, the tested form may be a part): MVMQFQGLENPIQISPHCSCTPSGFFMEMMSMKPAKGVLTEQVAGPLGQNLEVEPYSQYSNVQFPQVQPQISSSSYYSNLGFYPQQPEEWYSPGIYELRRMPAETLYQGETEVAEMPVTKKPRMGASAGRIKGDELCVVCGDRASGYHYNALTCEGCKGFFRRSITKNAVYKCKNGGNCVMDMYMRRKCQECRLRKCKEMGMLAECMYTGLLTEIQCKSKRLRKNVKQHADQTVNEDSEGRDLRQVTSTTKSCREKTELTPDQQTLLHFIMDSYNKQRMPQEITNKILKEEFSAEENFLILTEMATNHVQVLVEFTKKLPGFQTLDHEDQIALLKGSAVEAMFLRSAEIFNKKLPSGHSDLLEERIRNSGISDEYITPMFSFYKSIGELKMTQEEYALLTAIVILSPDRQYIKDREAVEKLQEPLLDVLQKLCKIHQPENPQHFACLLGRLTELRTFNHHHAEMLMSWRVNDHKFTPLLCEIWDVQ
# Chain of Transcriptional activator Myb (Homo sapiens) (P10242 whole entry, looked up): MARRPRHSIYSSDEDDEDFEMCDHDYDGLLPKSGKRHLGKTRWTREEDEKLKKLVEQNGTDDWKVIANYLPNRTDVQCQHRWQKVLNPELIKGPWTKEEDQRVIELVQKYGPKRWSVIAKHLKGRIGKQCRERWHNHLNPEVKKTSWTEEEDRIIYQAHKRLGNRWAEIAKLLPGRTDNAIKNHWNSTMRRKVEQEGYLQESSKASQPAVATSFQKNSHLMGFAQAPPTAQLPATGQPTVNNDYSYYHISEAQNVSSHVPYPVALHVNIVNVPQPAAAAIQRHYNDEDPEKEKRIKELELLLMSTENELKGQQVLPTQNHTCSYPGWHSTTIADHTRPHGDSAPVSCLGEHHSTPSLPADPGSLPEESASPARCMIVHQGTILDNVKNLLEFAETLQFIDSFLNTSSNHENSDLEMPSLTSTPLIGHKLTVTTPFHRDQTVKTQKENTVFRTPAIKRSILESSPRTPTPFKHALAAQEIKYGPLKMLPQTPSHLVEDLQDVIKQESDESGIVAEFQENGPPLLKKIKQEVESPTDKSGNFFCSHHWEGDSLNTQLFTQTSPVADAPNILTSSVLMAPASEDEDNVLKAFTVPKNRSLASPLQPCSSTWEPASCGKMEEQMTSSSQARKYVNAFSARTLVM
smiles,measurement,setting,value
O=S(=O)(O)C(F)(F)C(F)(F)C(F)(F)C(F)(F)F,outcome,[1],inactive
same,outcome,[2],inactive
same,outcome,[3],inactive
same,outcome,[4],inactive
same,outcome,[5],inactive
same,outcome,[6],inactive
same,outcome,[7],inactive
same,outcome,[8],inactive
same,outcome,[9],inactive
same,outcome,[10],inactive
same,outcome,[11],inactive
same,outcome,[12],inactive
same,outcome,[13],inactive
same,outcome,[14],inactive
same,outcome,[15],inactive
same,outcome,[16],inactive
same,outcome,[17],inactive
same,outcome,[18],inactive
same,outcome,[19],inactive
CC(c1ccc(O)cc1)(c1ccc(O)cc1)c1ccc(O)cc1,outcome,[2],inactive
same,AC50,[20],2.98 µM (active)
same,outcome,[6],inactive
same,outcome,[7],inactive
same,outcome,[9],inactive
same,AC50,[10],20.2 µM (active)
same,outcome,[11],inactive
same,outcome,[12],inactive
same,AC50,[13],18.9 µM (active)
same,AC50,[14],19.6 µM (active)
same,AC50,[16],11.1 µM (active)
same,outcome,[17],inactive
same,AC50,[18],32.6 µM (active)
same,AC50,[19],29.8 µM (active)
CC(C)(O)C(=O)Nc1ccc([N+](=O)[O-])c(C(F)(F)F)c1,outcome,[1],inactive
same,outcome,[3],inactive
same,outcome,[4],inactive
same,outcome,[5],inactive
same,outcome,[6],inactive
same,outcome,[7],inactive
same,outcome,[8],inactive
same,outcome,[9],inactive
same,outcome,[10],inactive
same,outcome,[11],inactive
same,outcome,[12],inactive
same,AC50,[14],45.1 µM (active) and 15.9 µM (active) and 54.5 µM (active)
same,outcome,[14],inactive
same,outcome,[16],inactive
same,outcome,[17],inactive
same,outcome,[18],inactive
same,outcome,[19],inactive
CC1=C2C[C@H]3[C@@H](CC=C4C[C@@H](O)CC[C@@]43C)[C@@H]2CC[C@]12O[C@@H]1C[C@H](C)CN[C@H]1[C@H]2C,outcome,[2],inactive
same,outcome,[20],inactive
same,outcome,[6],inactive
same,outcome,[7],inactive
same,outcome,[9],inactive
same,outcome,[10],inactive
same,outcome,[11],inactive
same,outcome,[12],inactive
same,outcome,[14],inactive
same,outcome,[15],inactive
same,outcome,[16],inactive
same,outcome,[17],inactive
same,outcome,[18],inactive
same,outcome,[19],inactive
O=S(=O)(O)C(F)(F)C(F)(F)C(F)(F)C(F)(F)C(F)(F)C(F)(F)F,outcome,[2],inactive
same,outcome,[20],inactive
same,outcome,[3],inactive
same,outcome,[4],inactive
same,outcome,[6],inactive
same,outcome,[7],inactive
same,outcome,[8],inactive
same,outcome,[9],inactive
same,outcome,[10],inactive
same,outcome,[11],inactive
same,outcome,[12],inactive
same,outcome,[13],inactive
same,AC50,[14],132 µM (active) [middle of 4 runs]
same,outcome,[15],inactive
same,outcome,[16],inactive
same,outcome,[17],inactive
same,outcome,[18],inactive
same,outcome,[19],inactive
CCC(C)(c1ccc(O)cc1)c1ccc(O)cc1,outcome,[1],inactive
same,outcome,[20],inactive
same,outcome,[3],inactive
same,outcome,[4],inactive
same,outcome,[5],inactive
same,outcome,[6],inactive
same,outcome,[7],inactive
same,outcome,[8],inactive
same,outcome,[9],inactive
same,outcome,[10],inactive
same,AC50,[11],53 µM (active)
same,outcome,[11],inactive
same,outcome,[12],inactive
same,AC50,[13],44.8 µM (active)
same,outcome,[13],inactive
same,AC50,[14],20 µM (active) and 15.3 µM (active) and 9.27 µM (active)
same,outcome,[14],inactive
same,AC50,[16],53.6 µM (active) and 33.4 µM (active) and 45.8 µM (active)
same,outcome,[16],inactive
same,outcome,[17],inactive
same,AC50,[18],32.8 µM (active)
same,outcome,[19],inactive
